# Results filed as inconclusive are left out. The source made the active and inactive calls. How the source made its calls, unless noted: active means hit-call score of the fitted dose curve at least 0.9, where 1 is the maximum; inconclusive means response in the unintended direction; inactive means score below 0.9.
# Assays:
# [1] = STM_H9_CystineISnorm_perc: Stemina devTOX quickPredict H9 human embryonic stem cell (hESC)-based Assay for Cystine (CYSS) Metabolite Biomarker, Normalized (AID 2283713; active means hit-call score of the fitted dose curve at least 0.9, where 1 is the maximum; inactive means score below 0.9)
# Description: STM_H9_secretome utilizes undifferentiated H9 cells to measure relative changes in two metabolites, ornithine (ORN) and cystine (CYSS) in the secretome, targeting a critical drop in the ORN/CYSS ratio as a biomarker for developmental toxicity.STM_H9_CystineISnorm_perc is one of 10 components calculated in the STM_H9_secretome assay. It measures the integrated area of the endogenous cystine normalized to the spiked-in isotopically labeled standard and to the median value of the 0.1% DMSO neutral control treatment using UPLC-HRMS technology.Data from the assay component STM_H9_CystineISnorm_perc was analyzed at the assay endpoint STM_H9_CystineISnorm_perc in the positive analysis fitting direction relative to DMSO as the negative control and baseline of activity. […]
# H9 hESCs maintained in a pluripotent state were exposed to test compound for 72h with chemical replenishment with media replacement every 24h. Cell-conditioned media from the final 24-h treatment period was collected for analysis of the targeted biomarker, and cell viability of the corresponding cell layer was assessed. […] Cell viability was measured using the CellTiter-Fluor assay (Promega, Madison, Wisconsin) based on proteolytic cleavage of a substrate to fluorescent signal proportional to the number of living cells. […]
# [2] = Tanguay_ZF_120hpf_ActivityScore_legacy: (Legacy) Oregon State University Tanguay Lab 120 Hour Post-fertilization zebrafish Assay Score for Activity (AID 2283742)
# Summary of the method: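 Dechorionated Tropical 5D embryos, one per well from 6 hpf, statically exposed to 120 hpf at 28 °C in 0.64% DMSO. Mortality and malformations scored binary by brightfield microscopy; activity score combines 18 endpoints, fitted positively versus DMSO.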
# [3] = target: zebrafish Estrogen Receptor (ESR1), esr1 (gene 259252) (UniProt P57717); test: ATG_zfER1_XSP1: Attagene TRANS-FACTORIAL Multi-Species (XSP1) HepG2 Assay for zebrafish Estrogen Receptor (ESR1) (AID 2283772)
# Chain of zebrafish Estrogen Receptor (ESR1), esr1 (gene 259252) (P57717 whole entry, looked up, the tested form may be a part): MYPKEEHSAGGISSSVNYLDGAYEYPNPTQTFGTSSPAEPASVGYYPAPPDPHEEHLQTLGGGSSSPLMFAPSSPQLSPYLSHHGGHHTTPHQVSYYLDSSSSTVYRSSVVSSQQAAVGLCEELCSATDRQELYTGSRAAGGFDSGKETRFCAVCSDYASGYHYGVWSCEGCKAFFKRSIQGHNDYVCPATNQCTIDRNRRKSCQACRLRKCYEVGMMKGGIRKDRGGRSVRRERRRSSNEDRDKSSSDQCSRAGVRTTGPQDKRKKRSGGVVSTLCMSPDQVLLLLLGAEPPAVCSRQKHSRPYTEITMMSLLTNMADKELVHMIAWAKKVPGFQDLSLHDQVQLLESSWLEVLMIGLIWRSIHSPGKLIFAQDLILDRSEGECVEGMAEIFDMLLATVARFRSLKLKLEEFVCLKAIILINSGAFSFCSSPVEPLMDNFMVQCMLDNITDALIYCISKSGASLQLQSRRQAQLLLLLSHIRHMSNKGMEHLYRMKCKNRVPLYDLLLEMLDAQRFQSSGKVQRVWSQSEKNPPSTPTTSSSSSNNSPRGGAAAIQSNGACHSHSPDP
# Summary of the method: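 Readout: fluorescent reporter mRNA, RT-PCR plus FAM labelling, HpaI digest, capillary electrophoresis; gain-of-signal fit vs DMSO. HepG2, transient multi-reporter TRANS (NR-GAL4 chimera), 24 h chemical exposure, 3 nM 6-alpha-fluorotestosterone co-added.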
# [4] = test system: zebrafish Estrogen Receptor (ESR2B), gene 317733; test: ATG_zfER2b_XSP1: Attagene TRANS-FACTORIAL Multi-Species (XSP1) HepG2 Assay for zebrafish Estrogen Receptor (ESR2B) (AID 2283773)
# Summary of the method: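 HepG2 cells transiently transfected with GAL4-UAS reporter units for chimeric zebrafish ER2b-Gal4, with 3 nM 6-alpha-fluorotestosterone present; reporter mRNA measured 24 h after dosing by RT-PCR and capillary electrophoresis, gain versus DMSO.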
# [5] = test system: frog Estrogen Receptor (ESR2), gene 100174814; test: ATG_frER2_XSP1: Attagene TRANS-FACTORIAL Multi-Species (XSP1) HepG2 Assay for frog Estrogen Receptor (ESR2) (AID 2283774)
# Summary of the method: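 HepG2 cells transiently transfected with GAL4-UAS reporter units expressing chimeric frog ER-Gal4; 3 nM 6-alpha-fluorotestosterone present. After 24 h dosing, reporter mRNA quantified by RT-PCR and capillary electrophoresis; gain-of-signal fitted relative to DMSO.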
# [6] = target: Luciferin 4-monooxygenase (Photinus pyralis) (UniProt P08659); test: CCTE_Simmons_QuantiLum_inhib_2: CCTE's Firefly Luciferase Inhibition Assay, Simmons Lab (AID 2283767);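 on AC50: potency for inhibitors that lower luciferase luminescence relative to DMSO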
# Chain of Luciferin 4-monooxygenase (Photinus pyralis) (P08659 whole entry, looked up): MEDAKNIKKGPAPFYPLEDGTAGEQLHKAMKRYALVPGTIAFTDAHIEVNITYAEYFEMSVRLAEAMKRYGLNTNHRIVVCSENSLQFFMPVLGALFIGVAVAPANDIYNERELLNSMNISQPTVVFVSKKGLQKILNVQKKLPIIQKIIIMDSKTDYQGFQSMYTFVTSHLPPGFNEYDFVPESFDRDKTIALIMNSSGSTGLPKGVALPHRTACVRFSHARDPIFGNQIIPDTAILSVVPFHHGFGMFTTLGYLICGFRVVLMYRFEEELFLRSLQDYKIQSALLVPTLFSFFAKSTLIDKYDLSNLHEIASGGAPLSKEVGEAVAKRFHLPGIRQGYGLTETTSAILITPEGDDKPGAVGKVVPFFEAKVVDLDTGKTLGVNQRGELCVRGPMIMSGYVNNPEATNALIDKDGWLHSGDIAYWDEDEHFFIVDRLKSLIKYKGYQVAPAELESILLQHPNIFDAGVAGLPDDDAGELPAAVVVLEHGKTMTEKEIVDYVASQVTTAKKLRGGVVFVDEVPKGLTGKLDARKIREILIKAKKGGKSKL
# Summary of the method: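 Recombinant firefly luciferase (5 ng/well, 200 mM potassium phosphate with 1 mg/ml BSA) was exposed to 8 concentrations from 5 nM to 87.5 uM (final, 0.5% DMSO) for 30 min at 37C in the dark. Loss of luminescence versus DMSO was read after injecting D-luciferin/ATP-analogue reagent.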
# [7] = ACEA_AR_agonist_AUC_viability: ACEA Biosciences xCELLigence Real-Time Cell Analysis on Androgen Receptor Agonism for Viability (AID 2283775);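 on AC50: viability read 80 hours after compound addition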
# Summary of the method: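 Read-out is area under the impedance curve at 80 h post-dose in 22Rv1 cells, with DMSO as baseline and signal loss taken as reduced viability. Compounds ran in duplicate from 100 uM final.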
# [8] = ACEA_AR_antagonist_AUC_viability: ACEA Biosciences xCELLigence Real-Time Cell Analysis on Androgen Receptor Antagonism for Viability (AID 2283776);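 further: 22Rv1 human prostate cancer cells growing on impedance electrode plates; area under impedance growth curve at 80 h after dosing as viability; hits lower the growth signal relative to DMSO meaning cytotoxicity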
# Summary of the method: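 Real-time electrical impedance tracks 22Rv1 proliferation after continuous compound exposure (top 100 uM final, 1:4 steps, 8 concentrations). The 80 h area-under-curve serves as the cytotoxicity readout relative to DMSO.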
smiles,measurement,setting,value
CS(=O)(=O)OCCCCOS(C)(=O)=O,AC50,[1],5.25 µM (active)
same,outcome,[2],inactive
CCCCC(CC)COC(=O)c1ccc(O)cc1 (stereo not drawn),outcome,[3],inactive
same,AC50,[4],3.67 µM (active)
same,AC50,[5],0.86 µM (active)
CCc1cc(Cc2cc(CC)cc(C(C)(C)C)c2O)c(O)c(C(C)(C)C)c1,outcome,[6],inactive
same,AC50,[7],24.3 µM (active)
COCCOCCOCCO,outcome,[7],inactive
O=P(O)(O)O,outcome,[7],inactive
[O-]n1ccccc1=S.[O-]n1ccccc1=S.[Zn+2],outcome,[6],inactive
same,AC50,[7],11.8 µM (active)
same,AC50,[8],22.9 µM (active)
C=C(C)[C@@H]1CC=C(C)C(=O)C1,outcome,[7],inactive
CC(=O)O[C@@H]1CC2CCC1(C)C2(C)C (stereo partly drawn),outcome,[7],inactive
CCc1ccc(O)cc1,outcome,[6],inactive
same,outcome,[7],inactive
CCCCCCCCC=CCCCCCCCC1=NCCN1CCO,outcome,[6],inactive
same,outcome,[7],inactive
CCOc1ccccc1O,outcome,[6],inactive
same,outcome,[7],inactive
Cc1cc(S(=O)(=O)O)ccc1N=Nc1c(O)ccc2ccccc12,AC50,[6],27.8 µM (active)
same,outcome,[7],inactive
CCOC(=O)c1ccc(N)cc1,outcome,[6],inactive
same,outcome,[7],inactive
O=[N+]([O-])c1ccc(O)cc1C(F)(F)F,AC50,[7],12.3 µM (active)
O=c1c(O)c(-c2ccc(O)cc2)oc2cc(O)cc(O)c12,AC50,[6],34.3 µM (active)
same,outcome,[7],inactive
CN(C)c1cccc(O)c1,AC50,[6],40.6 µM (active)
same,outcome,[8],inactive
CCCCCCCCc1ccc(S(=O)(=O)O)cc1,outcome,[6],inactive
same,outcome,[7],inactive
O=C1NC2NC(=O)NC2N1 (stereo not drawn),outcome,[7],inactive
CC(C)CCCCCCCCCCCCCCC(=O)O,outcome,[6],inactive
same,outcome,[7],inactive
O=C(O)CCCCCCCCC(=O)O,outcome,[6],inactive
same,AC50,[7],2.76 µM (active)
same,AC50,[8],2.07 µM (active)
CCC(=O)O[C@@H]1C[C@H]2CC[C@]1(C)C2(C)C,outcome,[7],inactive

# — PubChem BioAssay (EPA / NIEHS)
